From the supplement of paper PMC9433436
± gives the standard deviation of the averaged measurements. In all, about 4,100 sequences were measured (“relative kcat/Km (krel) vs genomic leader AAAGAU”: median about 1.7, highest 2% from about 6.5 on). The full list was thinned out, with the highest values kept by preference.

Biological target: T1, E. coli RNase P holoenzyme (M1 P RNA + rnpA protein) (UniProt P0A7Y8)
T1 sequence: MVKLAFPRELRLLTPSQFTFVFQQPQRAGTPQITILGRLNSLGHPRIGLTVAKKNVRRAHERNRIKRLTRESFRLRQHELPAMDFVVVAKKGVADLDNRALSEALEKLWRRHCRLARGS
Experiment: relative kcat/Km (krel) vs genomic leader AAAGAU (relative (reference leader = 1)); higher = faster RNase P cleavage
Method: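 HTS-Kin: a pool of ptRNA-Met (21C construct) with all 4096 combinations of 5' leader nucleotides N(-6) to N(-1) was processed in vitro by E. coli RNase P (P RNA + rnpA/C5 protein) under multiple-turnover conditions at 37 C, pH 8, 17.5 mM MgCl2. Residual substrate was Illumina-sequenced at several fractions reacted, and relative kcat/Km (krel) was computed by internal competition kinetics, calibrated to the genomic leader (AAAGAU = 1). The listed hexamer is the varied N(-6)..N(-1) leader (DNA letters), and it sits between a fixed 5' stem-loop flank (GCAUGCACGAAAGUGCGUGCUAUGAA) and the mature tRNA-Met starting GGCUACGUAGCUCAGUUGG. Two technical replicates are averaged.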

[1] = fraction of substrate reacted: ~9-10% (9.79% repeat 1, 9.1% repeat 2)
[2] = fraction of substrate reacted: ~13-16% (15.68% repeat 1, 13.17% repeat 2)
[3] = fraction of substrate reacted: ~26-29% (28.66% repeat 1, 26.4% repeat 2)

| Sequence | relative kcat/Km [1] | relative kcat/Km [2] | relative kcat/Km [3] |
| --- | --- | --- | --- |
| ATCGCA | 3.36 ± 1 | 4.58 ± 0.2 | 6.35 ± 2.8 |
| GATTAC | 2.65 ± 0.6 | 4.2 ± 0.47 | 6.1 ± 2.1 |
| GTCTGC | 3.58 ± 1.3 | 4.94 ± 1.2 | 7.11 ± 3.3 |
| TAAAGG | – | – | 0.833 ± 0.34 |
| CACAAC | 3.95 ± 1.3 | 4.05 ± 0.63 | 6.36 ± 2.1 |
| GTCTCT | 4.15 ± 1.8 | 5.51 ± 0.37 | 7.16 ± 1.8 |
| TACGCC | 3.64 ± 0.043 | 5.35 ± 1.7 | 7.66 ± 3.3 |
| AAATCT | 1.86 ± 0.61 | 2.09 ± 0.095 | 2.8 ± 0.68 |
| GGGTGC | 0.876 ± 0.24 | 0.837 ± 0.025 | 1.04 ± 0.35 |
| TACAGG | – | – | 1.7 ± 0.63 |
| CACGAT | 1.78 ± 0.53 | 2.22 ± 0.33 | 3.42 ± 1.1 |
| CGCATT | 2.39 ± 0.24 | 2.95 ± 0.92 | 4.66 ± 2 |
| CGATAC | 3.25 ± 1.4 | 4.04 ± 1 | 5.79 ± 2.4 |
| CTCAAT | 4.23 ± 0.85 | 5.46 ± 1.7 | 7.66 ± 3.5 |
| CACCAC | 3.5 ± 0.91 | 3.81 ± 1.5 | 5.55 ± 2.2 |
| TTCGAT | 1.69 ± 0.22 | 2.71 ± 1.2 | 4.44 ± 2 |
| GGCGTC | 2.13 ± 1.2 | 1.48 ± 0.093 | 1.36 ± 0.024 |
| GACGCA | 3.33 ± 1.3 | 3.62 ± 0.97 | 5.24 ± 1.8 |
| TACAGT | – | – | 2.94 ± 2.7 |
| CAGGGA | – | 0.949 ± 0.58 | 1.06 ± 1 |
| TACAAG | 1.6 ± 0.23 | 2.38 ± 0.42 | 4.49 ± 1.9 |
| TATGTG | – | – | 0.506 ± 0.12 |
| GTTTAG | – | 1.86 ± 0.39 | 3.84 ± 1.2 |
| GTCGGA | – | 1.67 ± 1.1 | 1.51 ± 1.2 |
| TGCTCT | 0.944 ± 0.33 | 1.02 ± 0.37 | 1.5 ± 0.59 |
| TTATGC | 3.22 ± 0.63 | 4.29 ± 0.74 | 6.16 ± 2.8 |

| Sequence | relative kcat/Km [1] | relative kcat/Km [2] | relative kcat/Km [3] |
| --- | --- | --- | --- |
| TCAGCT | 1.54 ± 0.23 | 0.491 ± 0.47 | 1.24 ± 0.075 |
| CCGATG | – | – | 1.14 ± 0.71 |
| CGTTAG | 2.87 ± 1.6 | 2.22 ± 0.3 | 4 ± 1.2 |
| GCGCAT | 1.99 ± 0.76 | 2.09 ± 1.1 | 3.07 ± 1.8 |
| ACCGGC | 1.08 ± 0.83 | – | – |
| CACATT | 3.5 ± 1.3 | 4.74 ± 0.66 | 6.23 ± 2.3 |
| ACCATT | 2.5 ± 1.4 | 2.84 ± 0.28 | 4.27 ± 1.3 |
| GGGACA | 1.4 ± 1.2 | 0.801 ± 0.45 | 1.2 ± 0.15 |
| TTTTTT | 3.31 ± 1.9 | 3.41 ± 0.27 | 4.9 ± 1.7 |
| TCATCG | 1.66 ± 1.1 | 0.943 ± 0.074 | 1.96 ± 0.15 |
| GGGTAA | 1.51 ± 0.8 | 1.31 ± 0.21 | 1.46 ± 0.55 |
| TTCAGC | 5.19 ± 1.6 | 6.48 ± 1.2 | 9.03 ± 3.9 |
| GAAACG | – | – | 0.784 ± 0.096 |
| TTCATC | 4.42 ± 1.8 | 5.94 ± 0.79 | 8.86 ± 3.8 |
| GGCCTC | 1.28 ± 0.39 | 0.933 ± 0.5 | 1.94 ± 0.76 |
| GGTCGC | 1.81 ± 0.88 | 2.0828 ± 0.002 | 3.37 ± 1.1 |
| AAGTAC | 3.18 ± 1.6 | 3.53 ± 0.57 | 4.86 ± 1.7 |
| CATTTG | – | – | 1.49 ± 0.39 |
| ATATAT | 3 ± 0.9 | 4.49 ± 0.51 | 6.84 ± 3.3 |
| CAACAG | – | – | 1 ± 0.52 |
| TGTTTA | 2.78 ± 0.84 | 3.23 ± 0.41 | 4.92 ± 2 |
| TGCTTT | 2.25 ± 0.41 | 2.232 ± 0.0079 | 3.45 ± 1.3 |
| CCCGAG | 1.48 ± 0.82 | 0.888 ± 0.25 | 3.16 ± 0.072 |
| AATCAC | 2.09 ± 1.1 | 2.63 ± 0.078 | 4.12 ± 1.3 |
| CTATGT | 0.766 ± 0.47 | 1.38 ± 0.98 | – |
| TGCAGA | 1.65 ± 0.82 | 2.24 ± 0.094 | 2.7 ± 0.68 |

| Sequence | relative kcat/Km [1] | relative kcat/Km [2] | relative kcat/Km [3] |
| --- | --- | --- | --- |
| GACTGT | 0.875 ± 0.79 | 1.18 ± 0.32 | 1.09 ± 0.23 |
| TAGTAC | 4.35 ± 1.3 | 5.28 ± 0.82 | 7.85 ± 3.4 |
| GTTTGC | 2.91 ± 0.62 | 3.18 ± 0.81 | 5.13 ± 1.9 |
| ACCTCC | 3.29 ± 2.2 | 3.3 ± 0.22 | 4.3 ± 0.6 |
| CGCTGA | 1.89 ± 0.05 | 2.02 ± 1 | 3.55 ± 0.89 |
| ATCAGC | 2.87 ± 0.62 | 3.75 ± 1 | 5.41 ± 1.6 |
| CTTTAT | 4.88 ± 2 | 5.78 ± 0.63 | 8.16 ± 3.3 |
| GCCTCC | 2.78 ± 1.2 | 3.32 ± 0.14 | 5.33 ± 1.8 |
| GCCGAA | 3.56 ± 1.2 | 4.16 ± 0.78 | 6.35 ± 2.4 |
| GGAGCC | 1.22 ± 0.046 | 0.902 ± 0.094 | 1.3 ± 0.38 |
| TCCTTC | 3.75 ± 1.2 | 4.99 ± 0.72 | 6.44 ± 2.3 |
| AGAGAG | – | – | 1.16 ± 0.33 |
| CCTTCA | 1.71 ± 1.4 | 1.18 ± 0.065 | 1.84 ± 0.056 |
| TGCGGT | – | – | 2.25 ± 1.2 |
| AGCAAT | 2.43 ± 0.54 | 2.33 ± 0.049 | 3.3 ± 1.1 |
| ATCTCA | 3.67 ± 2 | 4.25 ± 0.21 | 6.06 ± 2.4 |
| ACATAT | 2.86 ± 0.79 | 4.26 ± 0.58 | 6.5 ± 3.1 |
| TTAGAA | 2.72 ± 1.5 | 2.61 ± 0.03 | 3.57 ± 1.4 |
| TTCTAT | 5.38 ± 0.96 | 7.59 ± 1.6 | 10.5 ± 4.7 |
| AAGATG | – | – | 0.939 ± 0.44 |
| GTCTCC | 4.62 ± 1.7 | 6.15 ± 0.65 | 8.17 ± 3.2 |
| CTCCAG | 2.81 ± 1.9 | 2.34 ± 0.026 | 4.6 ± 1.3 |
| GACCAA | 1.8 ± 0.3 | 3.47 ± 1.1 | 4.86 ± 1.5 |
| GATAAC | 2.1 ± 0.44 | 2.81 ± 0.13 | 3.66 ± 1 |
| ATCTGA | 3.86 ± 1.9 | 3.98 ± 0.23 | 6.19 ± 2.2 |
| AGTCGA | 2.68 ± 0.35 | 3.65 ± 1.2 | 5.59 ± 2 |

| Sequence | relative kcat/Km [1] | relative kcat/Km [2] | relative kcat/Km [3] |
| --- | --- | --- | --- |
| GACGGA | – | 1.21 ± 1.1 | 0.922 ± 0.64 |
| CAAAGG | 0.345 ± 0.3 | – | – |
| GAGCAA | 1.98 ± 0.29 | 2.27 ± 0.026 | 2.57 ± 0.78 |
| TCCCGA | 3.95 ± 1.4 | 4.81 ± 0.41 | 7.64 ± 2.3 |
| GTCAGT | – | – | 2.53 ± 2.2 |
| CAGCTT | 2.22 ± 1.1 | 1.55 ± 0.38 | 2.33 ± 0.38 |
| TCAATT | 2.1 ± 1.1 | 1.92 ± 0.12 | 2.3 ± 0.3 |
| TGTTAC | 3.59 ± 1.3 | 5.21 ± 1.2 | 8.19 ± 3.8 |
| TTCTCC | 5.23 ± 2.1 | 6.12 ± 0.67 | 8.25 ± 3 |
| CTTATT | 2.42 ± 1 | 2.76 ± 0.34 | 3.73 ± 1.6 |
| GACCTC | 2.41 ± 0.81 | 2.49 ± 0.041 | 3.63 ± 0.74 |
| TCCGGA | 1.02 ± 0.16 | 1.33 ± 0.95 | 1.83 ± 1.3 |
| TGAGGA | 0.562 ± 0.032 | – | 1.42 ± 0.78 |
| TACGCA | 2.71 ± 1.7 | 4.27 ± 0.58 | 6.64 ± 3.4 |
| TAGCTT | 1.84 ± 0.3 | 2.04 ± 0.21 | 2.8 ± 1.2 |
| TCCTCT | 3.55 ± 1.7 | 4.68 ± 1 | 6.72 ± 2.6 |
| GAAGGC | 1.24 ± 0.64 | – | – |
| CAAGCT | 1.48 ± 1.3 | 0.905 ± 0.4 | 1.37 ± 0.37 |
| GATAAA | 1.84 ± 0.48 | 2.34 ± 0.5 | 3.8 ± 1.4 |
| GACCAT | 3.62 ± 2.1 | 3.91 ± 0.13 | 5.96 ± 1.9 |
| TTCGAA | 5.32 ± 1.2 | 7.22 ± 2.3 | 10.3 ± 4.3 |
| GAGAGT | 0.122 ± 0.072 | 1.48 ± 0.097 | – |
| ACACGG | – | 0.487 ± 0.4 | – |
| CTCTCG | 1.91 ± 1.5 | 1.68 ± 0.37 | 3.31 ± 0.37 |
| CAAAAC | 1.4 ± 0.17 | 1.59 ± 0.4 | 2.51 ± 0.41 |
